In the library only some 5.3% were active in any assay of this set; here they are far more common.
Vaccinia mCherry: inhibitors of vaccinia virus infection (mCherry reporter signal). Potency, µM (series often up to 36.5 µM), for the others: at the highest dose activity change, negative = inhibition, hits mostly inhibitors. 310,000 tested, 0.63% active. Vaccinia virus mCherry reporter infection, fluorescence. AID 720579; calls by dose curve; tested in A549 cells; further: on the % scale 0 is the no-effect control and ±100 the full control effect; nearly all actives have a fitted effect of over 35% in size
MARV entry inh: inhibitors of Marburg virus binding or cell entry. Potency, µM (top dose mostly 37.8 µM), without a hit: at the top dose activity change, negative = inhibition, most hits filed as inhibitors. 300,000 tested, 1.8% active. Marburg virus pseudotyped entry inhibition, cell reporter; calls by dose curve; tested in HEK293 cells; further: on the % scale 0 is the no-effect control and ±100 the full control effect
HCV inhibitor: blocks hepatitis C virus; 340,000 tested, 3.4% active; Potency, µM (doses to about 41.8 µM), without a hit: at the highest dose activity change, negative = inhibition, most hits filed as inhibitors; Huh7.5.1 HCVcc-Cre infection, luciferase reporter, 44 h; further: on the % scale 0 is the no-effect control and ±100 the full control effect
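Compounds are dispensed onto cells plated 4 h earlier at 1,000 per well, with HCVcc-Cre virus (about 0.5 moi) added next. Following 44 h of culture, luminescent signal is measured for 15 sec after 15 min with substrate at room temperature.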
VACV Venus inh: vaccinia inhibition (Venus reporter) | Vaccinia virus Venus reporter expression, fluorescence | Potency, µM (series often up to 36.5 µM), for the others: top-dose activity change, negative = inhibition, actives largely listed as inhibitors | 330,000 tested, 0.46% active | AID 720580; calls by dose curve; tested in A549 cells; further: on the % scale 0 is the no-effect control and ±100 the full control effect; nearly all actives have a fitted effect of over 30% in size
Lassa entry inh: Lassa virus entry inhibition | Lassa virus pseudotype entry inhibition, cell reporter | Potency, µM (highest dose often 37.9 µM), for inactives: at the top dose activity change, negative = inhibition, usual class: inhibitors | 300,000 tested, 1.2% active | AID 540256; calls by dose curve; tested in HEK293 cells; further: on the % scale 0 is the no-effect control and ±100 the full control effect; nearly all actives have a fitted effect of over 50% in size
FMDV inh: antivirals against foot and mouth disease virus. 410,000 tested, 1.2% active. AID 1159524. Potency, µM (series often up to 57.9 µM), for inactives: top-dose activity change, negative = inhibition, usual class: inhibitors. FMDV antiviral cell-based qHTS; calls by dose curve; tested in HEK293T cells; further: read-out not given here; on the % scale 0 is the no-effect control and ±100 the full control effect; nearly all actives have a fitted effect of over 45% in size
HCV inh confirm: HCV inhibition, cherry-pick confirmation. shares compounds with HCV inhibitor. HCVcc-Cre infectious virus cell assay, luciferase, inhibition. Potency, µM (top dose mostly 41.8 µM), for the others: at the highest dose activity, negative = inhibition, usual class: inhibitors. 640 tested, 78% active; further: nearly all actives have a fitted effect of over 80% in size
HCV host tox: toxic to HCV host cells, flagging false HCV inhibitors | HCV host cell line cytotoxicity counterscreen | Potency, µM (doses to about 41.8 µM), for inactives: at the top dose activity change, negative = cytotoxicity, most hits filed as inhibitors | 640 tested, 22% active | AID 720576 | shares compounds with HCV inhibitor;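 further: 44 h compound exposure; on the % scale 0 is the no-effect control and ±100 the full control effect; nearly all actives have a fitted effect of over 55% in size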
An asterisk follows results filed as active; i = inactive; ? = inconclusive; · = no result given; ! = not confirmed by another sample; [ ] = dose if it differs, or a comment. Unless noted, the call rests on the fitted dose curve; in most records, active means well fitted curve in the direction sought with a large enough effect; inconclusive means small, poorly fitted or top-dose-only effect, or another doubt; inactive means no such curve, though single readings can be large; an effect the other way counts as inactive or inconclusive. Potency means the concentration at half of the fitted maximal effect.

SMILES | Vaccinia mCherry | MARV entry inh | HCV inhibitor | VACV Venus inh | Lassa entry inh | FMDV inh | HCV inh confirm | HCV host tox
CCS(=O)(=O)c1ccc2oc(Nc3ccc(C(C)(C)C)cc3)nc2c1 | -8% | -5% | ? | -16% | -25% | ? | · | ·
COCCn1c(=O)[nH]c2cc(C(=O)N3CCN(c4ccc(Cl)cc4)CC3)ccc2c1=O | ? | ? | 8.9µM* | -2% | 21%[46.1 µM] | 16µM*! | 7µM* | ?
Cc1ccc(Cn2c(SCC(=O)NCc3ccco3)nc3ccsc3c2=O)cc1 | · | ? | 4.5µM* | · | -2% | -9% | 11µM* | 16%
Cc1cc2c(=O)n(Cc3ccco3)c(SCC(=O)NCc3ccco3)nc2s1 | -20% | -1% | 3.5µM* | -14% | 0% | 8% | 2.8µM* | 36%
CN(c1ccccc1)S(=O)(=O)c1ccc(NC(=O)c2ccco2)cc1 | 0% | ? | -3% | -10% | ? | 0% | · | ·
N#C/C(=C\Nc1ccc2cn[nH]c2c1)c1nc(-c2ccccc2)cs1 | i | ? | 0.89µM* | -13% | ? | -24% | 3.1µM* | -54%
Nc1ncnc2c1nc(Br)n2[C@@H]1O[C@H]2COP(=O)(O)O[C@@H]2[C@@H]1O | i | · | · | -8% | · | -10% | · | ·
CC(C)CO/N=C1\C[C@@H](O)[C@@H](O)[C@@H]2[C@@H]3C(=O)N(c4ccc(F)cc4F)C(=O)[C@@H]3CC[C@@H]12 | · | -10%[14.2 µM] | · | · | · | · | · | ·
CCN(CC)S(=O)(=O)c1ccc2c(c1)c(=O)c(C(=O)NCc1ccc3c(c1)OCO3)cn2C | · | 13% | 1%[0.335 µM] | · | 4% | · | · | ·
O=C(/C=C/c1ccco1)Nc1ccc(-c2nc3ccccc3[nH]2)cc1 | ? | ? | 2.8µM* | ? | -12% | -7% | 6.3µM* | ?
CCOc1ccc(CCNc2nc3c(c(=O)n(C)c(=O)n3C)n2CC)cc1OCC | · | ? | 5.6µM* | · | ? | -25% | 6.3µM* | 14µM*
COc1ccc(O)c(/C=N/Nc2nc3ccccc3[nH]2)c1 | i | -19%[46.1 µM] | 4% | -5% | 13%[46.1 µM] | 34% | · | ·
COC(C(=O)N1CCC(CCC(=O)Nc2ccccc2)CC1)c1ccccc1 (centres undefined) | i | 21% | -21% | -6% | 11% | 15% | · | ·
CC(C)(C)n1nnnc1C(c1cccs1)N(Cc1cccnc1)Cc1ccco1 (centres undefined) | -27% | ? | -18% | -23% | ? | -17% | · | ·
CCC1CN(CCNC(=O)c2cscn2)Cc2cc(OC)ccc2O1 (centres undefined) | -9% | · | · | -4% | · | 3% | · | ·
C[C@H]1CC[C@H]2C(=O)N(Cc3ccc(Cl)cc3)C[C@@H](O)CN2[C@H]1c1ccc(Br)cc1 | · | -7%[14.2 µM] | · | · | · | · | · | ·
O=C(/C=C/c1ccccc1Br)c1ccc2c(c1)OCO2 | i | 13%[46.1 µM] | 7% | -14% | ? | -8% | · | ·
CC(C)n1c(NCCc2ccccc2)nc2c1c(=O)n(C)c(=O)n2C | -17% | ? | ? | -29% | ? | 16µM* | 7.9µM* | ?
COc1ccccc1NC(=O)CN1CCCCCC1 | i | -5%[46.1 µM] | 14% | -11% | -15% | 4% | · | ·
Cc1ccc(-c2nc(NCc3ccco3)c3ccccc3n2)cc1 | · | 2% | ? | · | ? | 24% | · | ·
COc1ccc(C(=O)CSc2nc(-c3ccccn3)nc(C)c2Cl)cc1 | ? | ? | 4.5µM* | ? | ? | ? | 22µM* | 4.4µM*
Cc1ccccc1C(=O)Nc1ccccc1-c1nnn(CC(=O)Nc2ccc3c(c2)OCCO3)n1 | · | ? | 5µM* | · | -20% | ? | ? | -11%
C=CCN(CC=C)CCOc1cccc2ccccc12 | -20% | ? | 2% | -8% | 3% | -19% | · | ·
Cc1cc(Nc2cccc(F)c2)nc(-c2ccccc2O)n1 | ? | ? | 4.5µM* | ? | 0% | · | 7.9µM* | -2%
O=S(=O)(c1ccc(Cl)cc1)N1CCCc2ccccc21 | · | · | ? | · | · | -30% | · | ·
SMILES | Vaccinia mCherry | MARV entry inh | HCV inhibitor | VACV Venus inh | Lassa entry inh | FMDV inh | HCV inh confirm | HCV host tox
CCCCNC(=O)CSc1nc2cc3c(cc2c(=O)n1Cc1ccco1)OCO3 | -1% | -27% | ? | 5% | -6% | ? | 14µM* | -3%
Cc1ccc(-c2csc(NC(=O)c3ccc(C)o3)n2)cc1 | -9% | 5% | ? | 13% | 0% | -4% | · | ·
C[C@@H]1[C@H](c2ccccc2)OCCS(=O)(=O)N1Cc1ccccc1Br | -10% | · | · | -28% | · | · | · | ·
CC[n+]1c(/C=C2\Sc3ccccc3N2C)ccc2cccc(C)c21 | 14µM* | ? | 2.8µM* | i | ? | 4.5µM* | 2.5µM* | 2.5µM*
COC(=O)c1ccc(/C=N/NC(=O)CNc2cccc(C)c2)cc1 | -1% | 3%[46.1 µM] | ? | -1% | ? | -4% | · | ·
COc1ccccc1Nc1nc2nonc2nc1N1CCCCC1C (centres undefined) | · | 24% | ? | · | 15% | 0% | ? | 37%
Nc1nc(CCl)nc(N(c2ccccc2)c2ccccc2)n1 | ? | ? | 0.56µM* | -36% | ? | 32µM* | 1µM* | -95%
CCCCNC(=O)Cn1c(SCc2ccccc2C)nc2ccncc21 | 22% | · | · | -9% | · | · | · | ·
O=c1c2ccccc2nc2n1CCN2Cc1ccc(Cl)cc1 | -15% | ? | ? | ? | -18% | · | 6.3µM* | ?
CCO[C@H](c1cc(OC)cc([N+](=O)[O-])c1OC)[C@H](C)C=CCC(=O)OC | · | 1%[14.2 µM] | · | · | · | · | · | ·
COc1ccccc1-c1ccnc(-n2ncc(C(=O)N3CCN(C4CCCC4)CC3)c2-c2ccco2)n1 | -19% | · | · | -7% | · | 0% | · | ·
COC1C(O)C(C)OC(OC2CCC3(C)C(CCC4C3C(O)CC3(C)C(C5=CC(=O)OC5)CCC43O)C2)C1O (centres undefined) | 0.25µM* | ? | 1.6µM* | 0.35µM* | ? | -21% | 1.1µM* | ?
O=[N+]([O-])c1ccccc1Oc1ccc(S(=O)(=O)N2CCOCC2)cc1 | · | · | 7.9µM* | · | · | ? | ? | 25%
Cc1ccc(N=C2NC(=O)CC(C(=O)Nc3cc(C(F)(F)F)ccc3Cl)S2)cc1 (centres undefined) | 0% | -21%[46.1 µM] | · | -2% | -11%[46.1 µM] | -28% | · | ·
CC(=O)Nc1ccc(-c2csc(N/N=C(/C)c3ccccc3)n2)cc1 | -58% | ? | 1.3µM* | 8% | ? | ? | 6.3µM* | -22%
CCC(C)NC(=O)CSc1nc(-c2cccs2)cc(C(F)(F)F)n1 (centres undefined) | i | -24% | 4.5µM* | -18% | -8% | · | 20µM* | -36%

High-throughput results: PubChem BioAssay, National Center for Advancing Translational Sciences (NCATS)
